Screening data: PubChem, Broad Institute
Shown are actives, neighbours in structure and some others; about 3.2% of the full set was active somewhere.
PGC1a acetyl inh – inhibitors of PGC1a acetylation signal, primary screen, cell-based, U2OS, AlphaScreen, inhibitor mode; AlphaScreen anti-acetyl-lysine; with virally co-expressed GCN5 acetyltransferase; inhibition, % at 15.6 µM; 0.17% of 350,000 active;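 active means every replicate shows inhibition of at least 40%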;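 further: 0% = neutral control wells and 100% = positive control wells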
CaV13 ICDI inh – Disruptors of the CACNA1D IQ motif to Ca2+-dependent inactivation inhibitor domain association, primary screening, Förster resonance energy transfer in intact living … | HEK cells, CFP/YFP FRET ICDI-IQ, plate reader, 10 min; percent FRET-ratio fall versus neutral wells | inhibition, % at 12.3 µM | 0.098% of 340,000 active;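 active means mean replicate inhibition of at least 30% and at least 1% of replicates passing that level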;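 further: 0% = median of the neutral control wells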
DENV2 CPE rescue – inhibitors of DENV2 cytopathic effect, primary screen, cell-based, plate reader, single concentration; AID 651640, 2012; CPE inhibition, % at 9.99 µM; DENV2-infected cells, cytopathic effect rescue; 1.7% of 350,000 active; in the data active means CPE inhibition above about 20%, passing the limit was not always enough; tested in BHK-21 cells;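 further: 0% = median of neutral control wells and 100% = median of positive control wells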
rRNA inh HTS – reduced GFP signal of wild-type E. coli, primary screen, bacterial rRNA inhibitor project, GFP/RFP fluorescence, OD600, single point | E. coli WT GFP vs humanized-ribosome RFP mutants, 24 h; active compounds read low; DMSO median 0, no signal -100 | GFP signal change (wild-type ribosome), % (concentration not given with the values) | 1.6% of 350,000 active | AID 720706, 2013;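 active means significant combined selectivity score with lowered wild-type GFP, culture density cut under 30%, mutant RFP and density less affected; inactive means any of these conditions unmet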
ERAP1 inh – human ERAP1 aminopeptidase inhibitors, primary screen, biochemical, single point, plate reader; inhibition, % at 10.7 µM; recombinant ERAP1, Leu-AMC fluorescence, 60 min; 0.15% of 340,000 active;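 active means mean replicate inhibition of at least 30%, or all replicates individually reaching that 30% level; inactive means mean below 30% and not every replicate reaching it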;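 further: 0% = neutral control wells and 100% = L-leucinethiol positive control wells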
INS-1E GSIS act – GLuc luminescence reporter in INS-1E cells, primary screen for activators of glucose-dependent secretion of insulin; 0.61% of 370,000 active; INS-1E GLuc reporter insulin secretion, 2-3 h; activation, % at 16.6 µM;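 active means lowest replicate activation of at least 40%, so every replicate reaches that level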;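 further: 0% = median of neutral control wells and 100% = median of IBMX positive control wells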
An asterisk follows results filed as active; ! = not confirmed by another sample.

Screening C/C=C/c1ccc([C@@H]2[C@@H](CO)N(C(C)=O)[C@@H]2CNC(=O)CC2CC2)cc1 returned PGC1a acetyl inh -0.2, DENV2 CPE rescue 85.6*, rRNA inh HTS 0.5, ERAP1 inh -2.4 and INS-1E GSIS act 11.8.
CC(C)NC(=O)Nc1ccc2c(c1)C(=O)N([C@@H](C)CO)C[C@@H](C)[C@@H](CN(C)Cc1ccc(C(F)(F)F)cc1)OCCCC[C@@H](C)O2 was read as PGC1a acetyl inh -1.4, DENV2 CPE rescue 55.7*, rRNA inh HTS -0.3, ERAP1 inh 3.3 and INS-1E GSIS act -16.6.
CCc1c(C)sc(NC(=O)c2cc(-c3ccc(OC)c(OC)c3)on2)c1C#N was read as PGC1a acetyl inh 6.0, CaV13 ICDI inh -7.6 and INS-1E GSIS act 80.4*.
For COc1cc(OC)c(OC)cc1CN1CCCC(C(=O)c2sccc2C)C1 (stereo unspecified) the results were PGC1a acetyl inh 1.8, CaV13 ICDI inh -1.9, DENV2 CPE rescue 1.0, rRNA inh HTS -2.9, ERAP1 inh -5.1 and INS-1E GSIS act 28.0.
Screening C[C@@H]1CN([C@@H](C)CO)C(=O)c2cc(NS(=O)(=O)c3cn(C)cn3)ccc2O[C@@H](C)CCCCO[C@@H]1CN(C)C(=O)Nc1ccccc1 returned PGC1a acetyl inh 4.6, DENV2 CPE rescue 3.7, rRNA inh HTS -0.7, ERAP1 inh 1.0 and INS-1E GSIS act 8.7.
Screening CCc1ccc2nc(N(CCCN(C)C)C(=O)c3ccc(S(=O)(=O)N4CCc5ccccc5C4)cc3)sc2c1 returned CaV13 ICDI inh -5.1, DENV2 CPE rescue 0.5, rRNA inh HTS -25.1*, ERAP1 inh 0.4 and INS-1E GSIS act -37.9.
For COc1ccc2c3c([nH]c2c1)[C@H](CO)N(S(C)(=O)=O)CC31CCN(CC2CCCC2)CC1 the results were PGC1a acetyl inh -1.5, DENV2 CPE rescue 28.4*, rRNA inh HTS 1.9, ERAP1 inh -1.4 and INS-1E GSIS act -6.5.
Screening C[C@@H]1CN([C@@H](C)CO)S(=O)(=O)c2ccc(-c3ccc(C(=O)N(C)C)cc3)cc2O[C@H]1CN(C)C(=O)C1CCCCC1 returned PGC1a acetyl inh 6.2, DENV2 CPE rescue -5.5, rRNA inh HTS -5.8, ERAP1 inh -0.7 and INS-1E GSIS act -22.5.
Screening N#C[C@@H]1[C@@H](c2ccc(C#CC3CCCCC3)cc2)[C@H](CO)N1C(=O)Nc1ccc(F)cc1 returned DENV2 CPE rescue -9.4, rRNA inh HTS -2.3, ERAP1 inh -1.8 and INS-1E GSIS act -8.3.
Screening CC(C(=O)NCc1ccccc1)n1c(CSCCOc2ccccc2)nc2ccccc21 (stereo unspecified) returned CaV13 ICDI inh -16.1, DENV2 CPE rescue 40.3*, ERAP1 inh 0.4 and INS-1E GSIS act -31.8.
For COc1ccccc1CNc1ccc(Br)cn1 the results were PGC1a acetyl inh -1.5, CaV13 ICDI inh -9.1, DENV2 CPE rescue -5.1, rRNA inh HTS -29.5*, ERAP1 inh -1.6 and INS-1E GSIS act 7.3.
Cc1ccc2cc(CN(Cc3cccs3)Cc3nnnn3CC3CCCO3)c(=O)[nH]c2c1 (stereo unspecified) was read as PGC1a acetyl inh -4.6, CaV13 ICDI inh -6.8, DENV2 CPE rescue 2.8, rRNA inh HTS -28.9*, ERAP1 inh -0.3 and INS-1E GSIS act 25.1.
For C[C@@H]1CCCCO[C@@H](CN(C)Cc2ccccc2)[C@H](C)CN([C@H](C)CO)C(=O)c2cc(NC(=O)CCC(F)(F)F)ccc2O1 the results were PGC1a acetyl inh 2.6, DENV2 CPE rescue inconclusive, rRNA inh HTS 3.1, ERAP1 inh 0.3 and INS-1E GSIS act -8.0.
Screening N#CCCc1cccc(CCC#N)c1 returned PGC1a acetyl inh 5.9, CaV13 ICDI inh -5.6, DENV2 CPE rescue 119.5*, rRNA inh HTS 6.6, ERAP1 inh -3.8 and INS-1E GSIS act 5.8.
CO[C@@H]1CN(C)C(=O)c2cc(NC(=O)Nc3ccccc3)ccc2OC[C@@H](C)NC[C@@H]1C was read as DENV2 CPE rescue 4.5, rRNA inh HTS -1.8, ERAP1 inh -0.7 and INS-1E GSIS act 10.7.
`COC(=O)CCc1ccc(O)cc1` gave PGC1a acetyl inh 8.6, DENV2 CPE rescue -8.7 and ERAP1 inh 2.3.
`C[C@H](CO)N1C[C@H](C)[C@H](CN(C)S(=O)(=O)c2cn(C)cn2)OCc2cnnn2CCCC1=O` gave PGC1a acetyl inh -12.9, CaV13 ICDI inh -4.2, DENV2 CPE rescue inconclusive, rRNA inh HTS 3.0, ERAP1 inh 1.5 and INS-1E GSIS act -2.4.
`COCC(=O)Nc1ccc2c(c1)[C@H]1C[C@@H](CC(=O)NC3CCCC3)O[C@H](CO)[C@H]1O2` gave PGC1a acetyl inh -10.9, DENV2 CPE rescue 12.7, rRNA inh HTS 0.9, ERAP1 inh 1.2 and INS-1E GSIS act 13.2.
COc1ccc(C(=O)Nc2ccncc2)c(OC)c1 was read as CaV13 ICDI inh 9.1, DENV2 CPE rescue 12.1, rRNA inh HTS -5.7, ERAP1 inh 12.0 and INS-1E GSIS act 7.5.
`CCCc1c(C(=O)N2CCN(c3ccccc3OC)CC2)cnn1-c1ccccc1` gave PGC1a acetyl inh 4.2, CaV13 ICDI inh -4.2, DENV2 CPE rescue -0.6, rRNA inh HTS 3.2, ERAP1 inh 6.9 and INS-1E GSIS act 10.0.
Screening C[C@H]1CN([C@@H](C)CO)S(=O)(=O)c2ccc(C3=CCCCC3)cc2O[C@H]1CN(C)S(=O)(=O)c1ccc(F)cc1 returned PGC1a acetyl inh -17.7, DENV2 CPE rescue 1.5, rRNA inh HTS -0.8, ERAP1 inh 3.2 and INS-1E GSIS act -9.3.
For O=C(c1ccccc1F)N1CC[C@@H]2[C@H](CO)Nc3ccc(C#Cc4ccccc4F)cc3[C@@H]21 the results were PGC1a acetyl inh -0.8, DENV2 CPE rescue 61.6*, rRNA inh HTS -3.2, ERAP1 inh 0.1 and INS-1E GSIS act 8.7.
[N-]=[N+]=Nc1ccccc1C[C@@]1(C(=O)NCc2ccccc2)N=C(c2ccc(OCCCO)cc2)O[C@@H]1c1ccccc1N=[N+]=[N-] was read as PGC1a acetyl inh -15.6, DENV2 CPE rescue 6.0 and ERAP1 inh -3.5.
Nc1cc2nsnc2cc1Br was read as PGC1a acetyl inh 60.5*.
`O=S(=O)(NCc1c(Cl)cccc1Oc1ccccc1)c1ccccc1` gave PGC1a acetyl inh 33.6, CaV13 ICDI inh -4.7, DENV2 CPE rescue 31.7*, rRNA inh HTS -29.4, ERAP1 inh 0.5 and INS-1E GSIS act -28.5.
Screening C[C@H](CO)N1C[C@H](C)[C@@H](CN(C)Cc2ccncc2)Oc2ccc(N(C)C)cc2C1=O returned PGC1a acetyl inh 23.3, DENV2 CPE rescue 47.3*, rRNA inh HTS 2.6, ERAP1 inh -3.0 and INS-1E GSIS act 26.7.
